ELG1 genotoxic: qHTS screen for small molecules that induce genotoxicity in human embryonic kidney (HEK293T) cells expressing luciferase-tagged ELG1; Potency, µM (titrated, usually from 46 µM), actives largely listed as activators; HEK293T ELG1-luciferase reporter, luminescence, 16 h; 1.3% of 330,000 active; further: nearly all actives have a fitted effect of over 60% in size
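Luminescence read-out: rising ELG1-luciferase signal, reflecting elevated ELG1 protein under genetic stress, flags genotoxic compounds. Cells were treated for 16 hr at 37 °C before ONE-Glo detection.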
ELG1 DNA repair: qHTS screen for small molecules that inhibit ELG1-dependent DNA repair in human embryonic kidney (HEK293T) cells expressing luciferase-tagged ELG1. Potency, µM (series often up to 46.1 µM), usual class: inhibitors. 2.3% of 330,000 active. AID 504467, 2011. HEK293T ELG1-luciferase reporter, luminescence, 16 h; DNA damage induced by 5-fluorouridine; further: nearly all actives have a fitted effect of over 55% in size
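Quantitative HTS, concentration-response format. 2,000 cells/well co-treated with 5-fluorouridine and compound, 16 hr in 5% CO2 at 37 °C; ONE-Glo luminescence read after 30 min.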
SMN2 splice enh: qHTS Assay for Enhancers of SMN2 Splice Variant Expression. AID 1458, 2008. 2.8% of 210,000 active. HEK293 SMN2-luciferase splicing reporter, luminescence, 30-36 h. Potency, µM (doses to about 46.1 µM), hits mostly activators; further: nearly all actives have a fitted effect of over 55% in size
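HEK293 cells carry an SMN2 […]–luciferase reporter in which exon 7 inclusion puts luciferase in frame. Cells were plated 10-12 h before compound addition, then incubated 30-36 h at 37C. ONE-Glo luminescence was read; sodium butyrate at 4.5 mM final served as control.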
NPC1 promoter act: qHTS Assay for NPC1 Promoter Activators. Potency, µM (series often up to 9.22 µM), usual class: activators. AID 485313, 2010. 2.4% of 320,000 active. Huh7 NPC1 promoter luciferase reporter, 24 h; further: nearly all actives have a fitted effect of over 60% in size
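Huh7 cells stably carrying NPC1 promoter–luciferase, plated in Opti-MEM with 10% FBS for 2 h, were exposed to compound in DMSO for 24 h at 37 °C; luciferase reagent was added for 10 min and luminescence read.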
Rab9 promoter act: qHTS Assay for Rab9 Promoter Activators. Huh7 Rab9 promoter-luciferase reporter, luminescence, 24 h. Potency, µM (titrated, usually from 9.22 µM), most hits filed as activators. 2.8% of 320,000 active; further: nearly all actives have a fitted effect of over 60% in size
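Cells were plated at 1500 per well in reduced-serum medium with 10% FBS and left 2 h. Compound in DMSO was then added for 24 h at 37 °C. Reporter signal was read by luminescence after 10 min with luciferase detection reagent.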
FLuc modulator: qHTS profiling assay for firefly luciferase inhibitor/activator using purifed enzyme and Km concentrations of substrates (counterscreen for miR-21 project); Potency, µM (top dose mostly 57.5 µM), usual class: inhibitors; 6.9% of 360,000 active; AID 588342, 2011; purified FLuc, Km substrates, luminescence inhibition; Luciferin 4-monooxygenase (Photinus pyralis), P08659; further: nearly all actives have a fitted effect of over 55% in size
Target sequence (P08659 whole entry, looked up): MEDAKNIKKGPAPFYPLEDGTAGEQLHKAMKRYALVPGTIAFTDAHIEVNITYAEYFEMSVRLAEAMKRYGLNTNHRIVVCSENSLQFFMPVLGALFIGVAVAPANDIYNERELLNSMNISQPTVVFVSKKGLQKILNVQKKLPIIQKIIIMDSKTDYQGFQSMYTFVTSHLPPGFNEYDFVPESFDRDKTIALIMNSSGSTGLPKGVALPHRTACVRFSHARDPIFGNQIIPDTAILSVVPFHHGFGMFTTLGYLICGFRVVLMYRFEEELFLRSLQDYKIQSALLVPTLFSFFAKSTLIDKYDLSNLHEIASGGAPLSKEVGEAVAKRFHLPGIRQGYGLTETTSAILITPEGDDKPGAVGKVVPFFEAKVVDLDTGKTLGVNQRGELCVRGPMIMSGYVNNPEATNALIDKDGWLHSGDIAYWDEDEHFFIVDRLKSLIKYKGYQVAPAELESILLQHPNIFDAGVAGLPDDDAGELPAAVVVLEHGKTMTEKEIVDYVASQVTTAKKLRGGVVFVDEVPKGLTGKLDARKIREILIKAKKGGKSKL
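Biochemical qHTS of compounds, final roughly 60 µM downward over six points, against 10 nM purified firefly luciferase using Km concentrations of substrates (10 uM D-luciferin, 10 uM ATP) in Tris acetate pH 7.5 buffer; luminescence output.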
Numbers stand for hits; - = inactive; ? = inconclusive; . = not tested or not shown; [ ] = another dose, or the depositor's remark. Sampled rows, rich in hits. Any-hit rate of the full collection: about 9.2%. The call rests on the fitted dose curve; in most records, active means well fitted curve in the direction sought with a large enough effect; inconclusive means small, poorly fitted or top-dose-only effect, or another doubt; inactive means no such curve, though single readings can be large; an effect the other way counts as inactive or inconclusive.

SMILES	ELG1 genotoxic	ELG1 DNA repair	SMN2 splice enh	NPC1 promoter act	Rab9 promoter act	FLuc modulator
C/C(=N\Nc1nc2ccccc2[nH]1)c1ccc([N+](=O)[O-])cc1	-	-	.	-	-	-
C/C=C/c1ccc(OCC(=O)Nc2cc(OC)c(OC)c(OC)c2)c(OC)c1	-	14.6µM	-	-	-	-
CCCc1cc(C(=O)Nc2ccc(C#N)cc2)no1	-	?	.	-	-	-
Cc1nc(NC(=O)c2cncc(Br)c2)ccc1Br	-	?	.	?	?	-
Cc1ccc(-n2nnnc2SCC(=O)Nc2ccc(N3CCN(C)CC3)cc2)c(C)c1	-	-	.	-	-	-
N#Cc1c2ccc([N+](=O)[O-])cc2[n+]([O-])n1-c1ccccc1	?	10.3µM	.	-	-	.
COc1ccc(-c2nc3sc(CCNC(=O)C(=O)Nc4ccc(C)c(C)c4)c(C)n3n2)cc1	.	.	.	.	.	-
CCc1ccc(NC(=O)N(Cc2cn(CC)c3ccccc23)C2CCCCC2)cc1	.	.	12.6µM	.	.	?
COc1ccc(/C=N/n2c(N)nc3ccccc32)cc1OC	-	?	-	?	-	5.4µM
O=C(N/N=C/c1cc([N+](=O)[O-])ccc1O)C1CC1	-	18µM	.	-	-	-
COc1ccc(Cl)cc1NC(=O)CCNC(=O)Cn1ccc2ccccc2c1=O	-	-	.	-	-	-
Cc1ccc(-c2nc(CS(=O)(=O)CC(=O)NCc3ccc(Cl)cc3)c(C)o2)cc1	.	.	-	.	.	-
NC(=O)c1ccccc1NC(=O)c1ccc2ccccc2c1	2.31µM	?	.	0.891µM	0.562µM	0.536µM
Cc1cc(N=Nc2ccc(Cl)cc2)cc(CN2CCCC2)c1O	-	-	.	-	-	?
COc1cccc(/C=C/C(=O)OCC(=O)NCc2ccco2)c1OC	-	-	-	-	-	-
Cc1ccsc1CNC(=O)c1c(-c2ccccc2)noc1C	-	-	.	-	-	-
CC(C)(c1ccccc1)c1ccc(OCc2ccc(C(=O)O)o2)cc1	?	?	.	2.8µM	1.1µM	27µM
COc1ccc(N2CCN(C(=O)CSc3nnnn3-c3ccc4c(c3)OCCO4)CC2)cc1	-	23µM	-	-	-	-
COCCNC(=O)c1ccccc1NC(=O)c1cc(OC)cc(OC)c1	-	?	-	-	-	-
CCn1c(C(=O)N2CCCC(C(=O)NCCCc3ccccc3)C2)cc2sccc21 (stereo not drawn)	-	21µM	-	-	-	-
Cc1cccc(N(CC(=O)NCCSc2nc3ccccc3s2)S(=O)(=O)c2ccccc2)c1	-	16µM	-	-	-	-
O=C(Nc1cccc2c1CCCC2)c1ccco1	-	-	-	-	-	-
Cc1cccc(CS(=O)(=O)Cc2ccc(C(=O)NCc3ccc(Cl)cc3)o2)c1	.	.	.	.	.	-
Cc1ccc(OCCn2cnc3ccccc3c2=O)c([N+](=O)[O-])c1	?	?	15.8µM	2.82µM	1.78µM	?
CC(C)(C)Cc1nc(-c2ccccn2)no1	18.4µM	?	?	?	?	?
SMILES	ELG1 genotoxic	ELG1 DNA repair	SMN2 splice enh	NPC1 promoter act	Rab9 promoter act	FLuc modulator
CCCC1(C)C(C#N)(C#N)C1(C#N)C#N	.	.	.	-	-	.
Cc1cccc(-n2c(C)cc(/C=C3/C(=N)N4C(c5ccccc5)=CSC4=NC3=O)c2C)c1	-	-	-	-	-	-
N#CCCCSc1nnc(CSc2nc3ccccc3s2)n1-c1ccccc1	-	?	-	-	-	-
CCc1ccc(NCc2nc3ccccc3c(=O)[nH]2)cc1	3.3µM	?	10µM	?	2.8µM	11µM
COc1cccc(/C=C/C(=O)NNC(=O)c2ccco2)c1OC	?	?	.	?	3.98µM	10.7µM
N#Cc1ccccc1NC(=O)CSc1nnc(-c2ccccc2)n1-c1ccccc1	-	?	-	-	-	-
CC(C)(C)c1ccc(-n2ncc3c2CCCC3NC(=O)CCN2CCCC2=O)cc1 (stereo not drawn)	-	-	.	-	-	-
COc1ccc(OC)c(-n2nnnc2SCC(=O)Nc2ccc(C(=O)N3CCCCC3)cc2)c1	-	23.1µM	-	-	-	-
O=S(=O)(c1cccc(-c2csc(-c3ccccc3)n2)c1)N1CCOCC1	-	-	-	-	-	-
O=C(NCC(=O)N1CCCC(C(F)(F)F)C1)c1ccc(Oc2ccccc2)cc1 (stereo not drawn)	?	?	.	?	2.5µM	0.27µM
CCOC(=O)N1CCN(C(=O)c2noc3c2COc2ccccc2-3)CC1	?	?	.	?	?	13.5µM
Cc1ccc(-c2nnc(NC(=O)c3ccco3)s2)cc1	4.6µM	?	.	2.2µM	2.2µM	1.5µM
Cc1nn(Cc2ccccc2)c(Cl)c1C(=O)NCc1ccc(C)n1C	-	-	-	-	-	-
COc1ccc(-c2ccc(NS(=O)(=O)c3ccc([N+](=O)[O-])cc3)cc2)nn1	-	-	.	-	-	-
CCOC(=O)c1cn2nc(N3CCCC3)ccc2n1	?	?	.	0.5µM	0.32µM	2.1µM
O=C(NCC1CCCO1)C(c1ccncc1)N(Cc1cccs1)C(=O)CN1C(=O)c2ccccc2S1(=O)=O (stereo not drawn)	-	-	.	-	-	13µM
CCC1=C2CC[C@H]3C(=O)N(CC(=O)OC)C(=O)[C@H]3[C@H]2[C@@]2(C)C(=O)N(Cc3ccccc3)C(=O)N2C1=O	.	.	-	.	.	.
C(=N\n1cnc2ccccc21)/c1cccnc1	-	?	-	-	-	?
O=C(O/N=C1\CCCc2ccccc21)C1CC1	-	-	-	-	-	?
Cc1cccc(N=Nc2c(C)nn(-c3ccccc3)c2N)c1C	?	?	?	-	?	13µM
CN(C)S(=O)(=O)c1cccc(NC(=O)c2ccc(COc3ccccc3)cc2)c1	-	12µM	.	-	-	?
O=C(N/N=C/c1cccnc1)c1ccc([N+](=O)[O-])cc1Cl	-	-	.	-	-	?
CCN1CCN(CCC(=O)Nc2cccc(C)c2)CC1	-	-	.	-	-	-
O=C(COc1ccc(Br)cc1)N/N=C1\SCC(=O)N1c1ccc(F)cc1	-	-	-	-	-	-

Screening data from PubChem.
